C diff growth – C. difficile growth inhibition; AID 1259249; actives 0.25% (n = 86,000); Clostridium difficile clinical isolate growth, OD600, 24 h; stronger effect = lower value; growth activity, negative = inhibition, % at 16 µg/mL (by protocol);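 active = mean growth activity at or below -80% and every replicate also at or below -80%; inconclusive = mean at or below -80% but some replicate above -80%; inactive = mean growth activity above -80%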;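 also: 0% = DMSO wells and -100% = levofloxacin 16 µg/mL wells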
Pf Dd2 inh – blocks growth of Plasmodium falciparum Dd2 parasites | AID 1159554 | actives 2.3% (n = 94,000) | activity change, % at 10 µM | P. falciparum Dd2 growth, SYBR Green, 72 h; stronger effect = lower value; in the data active = activity change below about -80%; inconclusive = no clear call, values can overlap the other calls
* = called active by the depositor; ? = inconclusive; / = no result given. Shown are actives, neighbours in structure and some others; about 2.3% of the full set was active somewhere.

SMILES | C diff growth | Pf Dd2 inh
Cc1ccccc1-c1cnc2c(c1)C(=O)N([C@H](C)CO)C[C@H](C)[C@@H](CN(C)C(=O)c1ccc(F)cc1)O2 | -2 | -48
C[C@@H]1CN([C@@H](C)CO)C(=O)Cc2cc(NC(=O)Nc3ccc4c(c3)OCO4)ccc2O[C@H]1CN(C)C(=O)NC1CCCCC1 | -2 | -27
C[C@@H]1CCCCO[C@H](CN(C)C(=O)Nc2ccc(C(F)(F)F)cc2)[C@H](C)CN([C@H](C)CO)C(=O)c2cc(NC(=O)c3ccccc3)ccc2O1 | 13 | -53
COc1ccc2c3c(n(C)c2c1)[C@H](CO)N(Cc1ccccc1OC)CC31CCN(C)CC1 | 2 | -42
C[C@@H]1CCCCO[C@H](CN(C)S(=O)(=O)c2ccc(Cl)cc2)[C@H](C)CN([C@@H](C)CO)C(=O)c2cc(NC(=O)Nc3cccc4ccccc34)ccc2O1 | 1 | -80
COc1ccc(NC(=O)N(C)C[C@H]2OCCCC[C@H](C)Oc3ccc(NC(=O)C4CCCCC4)cc3C(=O)N([C@@H](C)CO)C[C@H]2C)cc1 | 3 | -76
C/C=C/c1ccc2c(c1)O[C@@H](CN(C)C(=O)Cc1ccncc1)[C@H](C)CN([C@H](C)CO)S2(=O)=O | 1 | -84*
C[C@H]1CN([C@@H](C)CO)S(=O)(=O)c2ccc(C#Cc3ccccc3)cc2O[C@@H]1CN(C)C(=O)Cc1ccccn1 | -10 | -78
COc1ccc(S(=O)(=O)N(C)C[C@H]2Oc3c(NC(=O)C4CCCCC4)cccc3C(=O)N([C@@H](C)CO)C[C@@H]2C)cc1 | 3 | -11
COCC(=O)N1CC2(C1)[C@H](c1ccc(-c3ccccc3)cc1)[C@@H](CO)N2C(C)=O | -4 | 54
C[C@@H]1CN([C@H](C)CO)C(=O)c2cc(NC(=O)CCCCCC(=O)Nc3ccccc3N)ccc2O[C@@H](C)CCCCO[C@H]1CN(C)Cc1ccc(Cl)c(Cl)c1 | -1 | -91*
Cc1ccc(S(=O)(=O)NCC[C@H]2CC[C@@H](NC(=O)CCN3CCCCC3)[C@@H](CO)O2)cc1 | 1 | 12
C[C@@H]1CCCCO[C@@H](CN(C)C(=O)c2ccccc2)[C@H](C)CN([C@H](C)CO)C(=O)c2cc(NC(=O)c3ccccc3)ccc2O1 | 3 | -54
C[C@H]1CN([C@@H](C)CO)C(=O)c2cccc(NS(=O)(=O)c3ccc(F)cc3)c2O[C@@H]1CN(C)Cc1ccc(C(F)(F)F)cc1 | 1 | -25
C[C@H](CO)N1C[C@H](C)[C@@H](CN(C)C(=O)C2CC2)Oc2cc(C#Cc3ccccc3)ccc2S1(=O)=O | -5 | -64
C[C@@H]1CCCCO[C@@H](CN(C)CC2CCCCC2)[C@H](C)CN([C@@H](C)CO)C(=O)c2cc(NC(=O)C3CCCCC3)ccc2O1 | 0 | -42
C[C@H](CO)N1C[C@H](C)[C@@H](CN(C)Cc2ccc3c(c2)OCCN3C)OCc2cn(nn2)CCCC1=O | / | -7
C[C@@H]1CN([C@H](C)CO)C(=O)c2cc(C#CCc3ccccc3)cnc2O[C@H]1CN(C)CC1CCOCC1 | -4 | -63
CC(C)NC(=O)N(C)C[C@@H]1Oc2ccc(NC(=O)Nc3ccc(F)cc3)cc2CC(=O)N([C@H](C)CO)C[C@@H]1C | -9 | -13
COc1ccc(NC(=O)Nc2ccc3c(c2)C(=O)N([C@@H](C)CO)C[C@@H](C)[C@H](CN(C)C)OCCCC[C@H](C)O3)cc1 | 0 | /
COc1ccc(S(=O)(=O)Nc2ccc3c(c2)C(=O)N([C@@H](C)CO)C[C@H](C)[C@H](CN(C)C(=O)Nc2cccc4ccccc24)OCCCC[C@H](C)O3)cc1 | / | -86*
C[C@@H]1CN([C@H](C)CO)S(=O)(=O)c2ccc(C#CC3CC3)cc2O[C@H]1CN(C)C(=O)c1cccnc1 | -3 | -6
CCCNC(=O)N1CC2(CCN(S(=O)(=O)c3ccc(OC)cc3)CC2)c2c(n(C)c3cc(OC)ccc23)[C@@H]1CO | 2 | -86*
CN1C(=O)c2cc(NC(=O)C3CCCC3)ccc2OC[C@H]2O[C@@H](CC(=O)NCC3CC3)CC[C@@H]21 | 0 | -17
C[C@@H]1CN([C@H](C)CO)C(=O)c2cc(NC(=O)CCCCCC(=O)Nc3ccccc3N)ccc2O[C@@H](C)CCCCO[C@@H]1CN(C)S(=O)(=O)c1ccc(Cl)cc1 | / | -78
SMILES | C diff growth | Pf Dd2 inh
COc1ccc(S(=O)(=O)N(C)C[C@H]2Oc3c(NC(=O)Nc4ccccc4)cccc3C(=O)N([C@@H](C)CO)C[C@H]2C)cc1 | / | -90*
C[C@H](CO)N1C[C@H](C)[C@H](CN(C)Cc2ccc(C(=O)Nc3ccccc3N)cc2)OCCCC[C@H](C)Oc2ccc(NC(=O)C3CCCCC3)cc2C1=O | 7 | -92*
C[C@@H]1CN([C@@H](C)CO)C(=O)c2c(c3ccccc3n2C)-c2ccccc2CO[C@H]1CN(C)C(=O)Nc1cccc(Cl)c1Cl | 0 | -94*
O=S(=O)(c1cccc(F)c1)N1CC[C@@H]2[C@@H](CO)Nc3ccc(C#Cc4cccc(F)c4)cc3[C@@H]21 | 3 | -20
COCC(=O)N(C)C[C@H]1Oc2cc(C#Cc3ccccc3)ccc2S(=O)(=O)N([C@@H](C)CO)C[C@@H]1C | -14 | -76
COc1ccc2c3c([nH]c2c1)[C@@H](CO)N(Cc1cc(F)ccc1F)CC31CCN(C(C)=O)CC1 | 6 | -83*
Cc1cc(C(=O)Nc2cccc3c2O[C@H](CN(C)Cc2ccc(C(=O)Nc4ccccc4N)cc2)[C@H](C)CN([C@H](C)CO)C3=O)n(C)n1 | -1 | -60
COc1ccc(S(=O)(=O)Nc2ccc3c(c2)C(=O)N([C@H](C)CO)C[C@@H](C)[C@@H](CN(C)C(=O)NC2CCCCC2)OCCCC[C@@H](C)O3)cc1 | 4 | -86*
C[C@@H]1CN([C@@H](C)CO)C(=O)CCCn2nncc2CO[C@@H]1CN(C)Cc1cccc(O)c1 | -1 | 15
C[C@H]1CCCCO[C@@H](CN(C)C(=O)C2CCCCC2)[C@@H](C)CN([C@@H](C)CO)C(=O)c2cc(NC(=O)NC3CCCCC3)ccc2O1 | -6 | -82*
COc1ccccc1C#Cc1ccc([C@H]2[C@@H](CO)N(C(=O)C3CCCC3)[C@H]2C#N)cc1 | -2 | -27
C[C@@H]1CN([C@@H](C)CO)C(=O)c2c(c3ccccc3n2C)-c2ccccc2CO[C@@H]1CN(C)C(=O)[C@H](C)c1ccccc1 | -3 | -87*
CCCc1cn([C@@H]2C[C@@H]3O[C@H](CO)CC[C@@H]3O[C@@H]2CCc2ccc(-c3cccc(OC)c3)cc2)nn1 | -16 | -87*
COc1ccc2c3c(n(C)c2c1)[C@H](CO)N(C(=O)C1CC1)CC31CCN(C)CC1 | 3 | -86*
COCC(=O)N1C[C@@H](C)[C@@H](OC)CN(C)C(=O)c2ccc(NC(=O)c3ccccc3)cc2OC[C@@H]1C | -2 | -15
COc1ccc2c3c(n(C)c2c1)[C@H](CO)N(C(=O)CC1CC1)CC31CN(C(=O)C2CCC2)C1 | -1 | 4
Cc1ccccc1S(=O)(=O)N(C)C[C@H]1OCc2ccccc2-c2ccccc2C(=O)N([C@H](C)CO)C[C@@H]1C | 12 | -19
C[C@@H]1CN([C@H](C)CO)C(=O)c2cc(NC(=O)c3ccccc3)ccc2O[C@@H](C)CCCCO[C@@H]1CN(C)C(=O)Nc1cccc2ccccc12 | 8 | -89*

Bioassay records deposited in PubChem by Broad Institute.
